Tests used:
Type in all cases: functional
[1] = test system: Plasmodium falciparum; assay: GSK_TCMDC: Inhibition of Plasmodium falciparum 3D7 in whole red blood cells, using parasite LDH activity as an index of growth. Test compounds present at 2uM
[2] = test system: Plasmodium falciparum; assay: GSK_TCMDC: Inhibition of Plasmodium falciparum Dd2 in whole red blood cells, using parasite LDH activity as an index of growth. Test compounds present at 2uM
[3] = test system: HepG2; assay: GSK_TCMDC: Percent inhibition of human HepG2 cell line. Test compounds present at 10uM.

SMILES	Inhibition [1]	Inhibition [2]	Inhibition [3]
O=C(Nc1ccc(I)cc1)Nc1ccc(Cn2ncc(N3CCCNCC3)c(Cl)c2=O)cc1.O=C(O)C(F)(F)F	86%	30%	35%
Cc1ccc(S(=O)(=O)c2nc(S(=O)(=O)c3ccccc3)sc2NCC2CCCO2)cc1 (centres undefined)	88%	17%	4%
O=C(CC1NC(=O)c2ccccc21)Nc1ccc(-c2ccc(-c3nc4cc(C(F)(F)F)ccc4[nH]3)cc2)cc1 (centres undefined)	87%	70%	39%
O=C(Cn1c(CCc2cccc(F)c2F)cc(=O)c2cccnc21)N(CCCn1ccnc1)Cc1ccc(-c2ccc(C(F)(F)F)cc2)cc1	96%	47%	38%
O=C(/C=C/c1ccc([N+](=O)[O-])cc1)N1CCC(NS(=O)(=O)c2ccc(F)cc2)CC1	96%	0%	0%
CN1CCCC1CCNC(=O)[C@H](CC1CCCCC1)NC(=O)c1ccc(O)c(-c2ccc(Cl)c(Cl)c2)c1 (some centres undefined)	98%	35%	0%
Cc1cc(O)c(-c2ccc(Sc3ccc(Cl)cc3)cc2)c(C)n1	92%	84%	0%
Cc1ccc(C(=O)Nc2ccc(F)c(F)c2F)cc1S(=O)(=O)N1CCCCC1	92%	69%	3%
CN1CCC(Oc2cc(CN3CC[C@H](NC(=O)c4ccc(Cl)c(Cl)c4)C3)ccc2I)C1.O=C(O)C(F)(F)F (some centres undefined)	97%	24%	68%
FC(F)(F)c1ccc2[nH]c(-c3cccc(-c4ccc(CNCCN5CCNCC5)cc4)c3)nc2c1.O=C(O)C(F)(F)F	96%	0%	17%
CCCc1cc(OC)c(C[C@H]2c3cc(O)c(Cl)cc3CCN2C)cc1OC.Cl	97%	98%	0%
COc1ccc(Br)cc1/C=C/C(=O)Nc1cccc(C2CCN(C)CC2)c1.O=CO	95%	37%	44%
CCOC(=O)c1c[nH]c2c(ccc3ccccc32)c1=O	96%	96%	0%
COc1cc2c(cc1COc1ccccc1)CCN1Cc3cc(OC)c(OC)cc3CC21 (centres undefined)	99%	84%	0%
CC(=O)N1N=C(c2ccccc2)Sc2c1nc(-c1ccc(Cl)cc1)n2C(C)=O	94%	18%	0%
O=C(/C=C/c1c[nH]c2ccccc12)NCCCCCN1CCC(c2c[nH]c3ccccc23)CC1	96%	0%	20%
CC1CCC(NCc2c(O)ccc3ccccc23)CC1.Cl (centres undefined)	95%	77%	13%
CNC(=O)c1cnc(Nc2ccc(OCC(O)CN(C)C)cc2)nc1Nc1cccc([N+](=O)[O-])c1.O=C(O)C(F)(F)F (centres undefined)	100%	94%	52%
